Data: PubChem BioAssay AID1117319 (Southern Research Institute, 2015)
Where “and” joins values, the source holds several entries; their conditions need not be identical. Equal values may be shown once. Hit rate of the full screen: of about 260,000 compounds, about 1,500 (0.58%) were called active. About 5% were inconclusive and are not listed.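 How the source made its calls: active means inhibition above a set limit at one or more doses, reproduced on every date tested; inconclusive means results disagree between test dates, or hit never tested in dose response; inactive means the rest.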 Not all results are given here. Measured potencies and affinities stand elsewhere.

molecular target: Virion infectivity factor (Human immunodeficiency virus type 1 group M subtype B (isolate BH10)) + Virion infectivity factor (Human immunodeficiency virus type 1 group M subtype B (isolate BRU/LAI)) + Virion infectivity factor (Human immunodeficiency virus type 1 group M subtype B (isolate PCV12)) + Virion infectivity factor (Human immunodeficiency virus type 1 group M subtype B (isolate HXB2)) + DNA dC->dU-editing enzyme APOBEC-3G (Homo sapiens) (UniProt P69720+P69721+P69722+P69723+Q9HC16); assay: HIV-1 Vif–A3G interaction blockers – biochemical, TR-FRET, GST-Vif 1-94, biotin-A3G peptide, dose response retest, primary screen (AID 1117319); conditions: TR-FRET GST-Vif / biotin-A3G peptide binding; active compounds read high;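 further: Vif residues 1-94 fused to GST binding biotinylated APOBEC3G peptide 110-148; 0% = full assay without inhibitor and 100% = GST in place of GST-Vif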

inhibition, inactive:
CC1CCN(c2nnc(NC(=O)Cn3c(=O)oc4ccccc43)s2)CC1 4.48%
COC(=O)c1c(S(=O)(=O)N2CCOCC2)c(C)n(C)c1C 2.63%
Cc1cn([C@H]2C[C@H](O)[C@@H](CNCc3ccccc3)O2)c(=O)[nH]c1=O -4.57%
CC1CN(C(=O)c2ccn(C)n2)CC(C)O1 (stereo unspecified) -6.54%
O=C1c2ccccc2C(=O)N1Cc1ccco1 6.23%
CC1S/C(=N/N=C/c2ccco2)N(Cc2ccc(F)cc2)C1=O (stereo unspecified) 2.84%
O=C(CN1CCN(Cc2ccccc2)CC1)N/N=C\C=C/c1ccco1 29.4%
O=C1CS/C(=N/N=C/c2ccco2)N1Cc1ccc(F)cc1 10.9%
O=C1C2C3CCC(C3)C2C(=O)N1Cc1ccco1 (stereo unspecified) -17.6%
CC(c1ccccc1)C1CC(=O)N(Cc2ccco2)C1=O (stereo unspecified) 1.07%
CC1S/C(=N/N=C/c2ccco2)N(Cc2ccccc2)C1=O (stereo unspecified) 4.75%
O=C(CN1C(=O)C(=O)N(Cc2ccco2)C1=O)NC1CCCCC1 10.2%
O=c1cc(NCCc2ccccc2)c2ccccc2o1 -9.21%
Cc1ccc(OCCNC(=O)CNC(=O)c2ccccc2Cl)cc1 -0.63%
Cc1cc(C)c(S(=O)(=O)N2CCCC(C(=O)NCCC3=CCCCC3)C2)c(C)c1 (stereo unspecified) 9.17%
O=C(N=C1SC2CS(=O)(=O)CC2N1Cc1ccccc1)C1CC1 (stereo unspecified) -2.49%
COc1ccc(CNc2nc(NCc3ccc(OC)c(OC)c3)n(C(=O)c3cccs3)n2)cc1OC 13.3%
COc1ccc(CN2CCNC(=O)C2CC(=O)N(Cc2nccn2C)C(C)C)c(OC)c1 (stereo unspecified) -0.6%
CC(C)N(Cc1nccn1C)C(=O)CC1C(=O)NCCN1Cc1ccc(F)c(F)c1 (stereo unspecified) -8.55%
Cc1ccc(SCCOCCN2CCc3ccccc3C2)cc1 -8.65%
C/C(Cl)=C/Cc1c(C)[nH]c2ccc(C)cc2c1=O -1.26%
COc1ccc(C(=O)N(C)C(C)c2nccs2)cc1OC1CCN(C(C)=O)CC1 (stereo unspecified) -6.6%
CC1(C)CC2(CC(c3ccccc3F)c3cc(Cl)c(O)cc3O2)NC(=S)N1 (stereo unspecified) 0.09%
CC1(C)CC2(CC(c3ccccc3)c3ccc(O)cc3O2)NC(=S)N1 (stereo unspecified) 0.62%
Cc1cc(C)c(C(=O)NC2CC(C)(C)Cc3c2cnn3-c2ccccc2)o1 (stereo unspecified) 1.78%
O=[N+]([O-])c1ccc(-c2ccc(/C=N/Nc3nc(N4CCCC4)nc(N4CCCC4)n3)o2)cc1 -1.43%
O=[N+]([O-])c1ccc(/C=N/Nc2nc(N3CCCCCC3)nc(N3CCCCCC3)n2)o1 10.1%
COC(=O)C1=C(CS(=O)(=O)c2ccc(Cl)cc2)NC(=O)NC1c1ccc(O)cc1 (stereo unspecified) 9.59%
CC(C)N(C(=O)CSc1nnc(-c2cc3ccccc3cc2O)n1Cc1ccco1)C(C)C 9.68%
CC(=O)c1cccc(NC(=O)c2ccoc2C)c1 7.62%
CC1(C)N=C(c2ccccc2)C(=O)N1 1.67%
CC(C)[C@H](NC(=O)c1ccco1)C(=O)OCC(=O)c1ccc2c(c1)NC(=O)CO2 30.8%
COc1cc(C(=O)NNC(=S)NC(=O)c2ccc(F)cc2)cc(OC)c1OC 13.5%
CCN(CC)CCn1c2ccccc2c2nc3ccccc3nc21 -1.16%
CCc1cc2c(=O)c(-c3nc4ccccc4n3C)c(C)oc2c(CN(CC)CC)c1O -0.78%
CC1=CN2C(=N)/C(=C/c3ccco3)C(=O)N=C2S1 14.9%
CC1=CN2C(=N)/C(=C/c3ccc(Sc4ccc(C)cc4)o3)C(=O)N=C2S1 -0.88%
O=C(Nc1cccc2c1[nH]c1ccccc12)C(F)(F)F -2.08%
COc1cc2[nH]c3c(Cl)ncnc3c2cc1OC -0.29%
COc1ccc2c([N+](=O)[O-])c(Cl)[nH]c2c1 21.2%
COc1ccc(C)cc1S(=O)(=O)NCC(c1ccco1)N1CCc2ccccc2C1 (stereo unspecified) -3.21%
N#CC1=C(N)OC2=C(C(=O)CC(c3ccco3)C2)C1c1ccc(OCc2c(F)cccc2Cl)cc1 (stereo unspecified) 13.6% and 14.7%
COc1cccc(C2C(C#N)=C(N)OC3=C2C(=O)CCC3)c1OC(=O)c1ccco1 (stereo unspecified) 22.1%
Cc1ccc(NC(=O)C(C)Sc2nc(-c3ccccc3)cc(=O)[nH]2)cc1 (stereo unspecified) -0.75%
O=C1C=C(c2ccccc2)C(c2ccccc2)C1 (stereo unspecified) 0.24%
COc1ccc(C(=O)N2CCN(c3cccc(Cl)c3)CC2)cc1 -2.36%
COc1ccc(N2CCN(C(=O)c3ccc(C)cc3Cl)CC2)cc1 6.52%
COc1ccc(N2CCN(C(=O)COC(=O)c3c(-c4ccccc4)noc3C)CC2)cc1 -5.58%
Cc1onc(-c2ccccc2Cl)c1C(=O)N1CCCC1 -6.38%
O=C(COc1ccccc1)N1CCN(c2ccccc2)CC1 10.3%
Cc1onc(-c2ccccc2Cl)c1C(=O)N1CCN(c2ccccc2)CC1 -3.16%
COc1ccc(S(=O)(=O)N2CCN(C(=O)c3c(-c4ccccc4)noc3C)CC2)cc1 0.45%
COc1ccc(N2CCN(C(=O)COc3ccc4ccccc4c3)CC2)cc1 2.55%
CCS(=O)(=O)N1CCC(C(=O)NC2CCCCCCC2)CC1 1.17%
Cc1cc(C(=O)N2CCN(S(=O)(=O)c3ccc(C)c(C)c3)CC2)no1 3.5%
COc1ccc(C)cc1NC(=O)c1cnc2scc(C)n2c1=O -5.79%
COc1ccc2cc(C3CC(c4cccs4)=NN3S(C)(=O)=O)c(Cl)nc2c1 (stereo unspecified) -0.38%
COc1ccc2[nH]c(C(=O)NCc3ccccc3)c(C)c2c1 1.63%
Cc1ccc(NS(=O)(=O)c2csc(C(N)=O)c2)cc1C -5.43%
CN(CC(=O)NCCc1ccc(S(N)(=O)=O)cc1)Cc1ccc(Cl)cc1Cl 4.74%
Cc1cc([N+](=O)[O-])nn1CC(=O)N1CCc2ccccc2C1 -2.29%
Cc1ccc(C)c(NC(=O)CN(C)C(=O)Cc2coc3cc(C)c(C)cc23)c1 0.3%
O=C(COC(=O)c1cnccn1)Nc1cc(S(=O)(=O)N2CCOCC2)ccc1Cl -11.1%
O=[N+]([O-])c1cc(-c2ccc(/C=N/n3cnnc3)o2)ccc1Cl 6.34%
O=[N+]([O-])c1ccc(-c2ccc(/C=N/c3c(-c4ccco4)nc4ccccn34)o2)cc1 7.55%
O=[N+]([O-])c1ccc(-c2ccc(C=Nc3cccc4ccccc34)o2)cc1 3.05%
Cc1cc([N+](=O)[O-])c(C)cc1-c1ccc(/C=N/n2cnnc2)o1 1.64%
CN(C)c1ccc(-c2nc3ccccn3c2/N=C/c2ccc(Br)cc2)cc1 6.4%
COc1cc(-c2nc3ccccn3c2/N=C/c2cc(OC)c(O)cc2Cl)ccc1O 22.2%
c1ccc(Nc2c(-c3ccco3)nc3ccccn23)cc1 -2.7%
Cc1ccc(Nc2c(-c3ccco3)nc3ccccn23)cc1 12%
COc1cc2[nH]c(=S)n(Cc3cccs3)c(=O)c2cc1OC -5.73%
Cc1cc(C)cc(OCC(=O)NN2C(=O)c3ccccc3C2=O)c1 2.37%
Cc1ccc(N(CC(=O)NC(C)(C)C)C(=O)CS(=O)CC(=O)Nc2ccc(F)cc2)cc1 (stereo unspecified) 10.4%
CCN(CC(=O)Nc1ccc(OC)cc1)C(=O)c1ccc2c(c1)NC(=O)C(C)S2 (stereo unspecified) 6.39%
COc1cccc(C(=O)N2CCN(C(=O)c3cccc4ccccc34)CC2)c1OC 1.56%
CSC1=N/C(=C\c2ccccc2)C(=O)N1C 4.78%
O=C(CN1C(=O)S/C(=C/c2ccccn2)C1=O)N1CCOCC1 2.37%
CCCCCn1c(=NC(=O)c2ccco2)c(C(=O)OCC)cc2c(=O)n3ccccc3nc21 4.41% and -0.06%
COc1cc(-c2nnc(NC(=O)CCS(=O)(=O)c3ccccc3)o2)cc(OC)c1OC 2.37%
O=C(O)Cn1cc(/C=C2\SC(=O)N(c3ccccc3)C2=O)c2ccccc21 -7.51%
Cc1cc(/C=C2/C(=O)NN(c3ccccc3)C2=O)c(C)n1-c1ccc(O)cc1 -5.99%
O=C1c2cccnc2C(=O)N1Cc1ccco1 7.44%
CC1(C)CC(=O)C2=C(C1)N(Cc1ccco1)C(=O)NC2(C(F)(F)F)C(F)(F)F -1.11%
O=C1CNC(=S)N1Cc1ccc(F)cc1 5.9%
Cn1cccc1/C=C1\SC(=S)N(NC(=O)c2ccc(F)cc2)C1=O 14.3%
Cc1cc(/C=C2\SC(=S)N(Cc3ccco3)C2=O)c(C)n1-c1ccccc1 3.57%
O=C(O)Cn1cc(/C=C2/NC(=O)N(c3ccc(Cl)cc3)C2=O)c2ccccc21 -2.83%
CNC(=O)C[C@H]1C(=O)N(C2CCCCC2)C[C@@H]1C 8.77%
COCCn1c(C)cc(/C=C(\C#N)C(=O)OCC(=O)N(C)c2c(N)n(Cc3ccccc3)c(=O)[nH]c2=O)c1C 10.7%
N#Cc1c(F)cccc1NCc1cccs1 -3.38%
